15 compounds from PubChem BioAssay (Tox21) can be followed below.

Values joined by “and” are separate entries in the source; they are usually repeats but may differ in a detail not shown here. Equal entries are not always repeated. Results filed as inconclusive are left out. Some structures have more than one record in an assay (separate samples or runs), and their calls can disagree. Active and inactive are the calls of the source. The call rests on the fitted dose curve; in most records, active means well fitted curve in the direction sought with a large enough effect in the repeat runs; inconclusive means weak or mixed curves; inactive means no such curve, though single readings can be large; an effect the other way counts as inactive or inconclusive.

Experiment [1] in a line: Caspase-3/7 induction in CHO-K1 cells by small molecules, qHTS cell viability counter screen (AID 1346979). Further: nearly all actives have a fitted effect of over 35% in size. Further: potency means the concentration at half of the fitted maximal effect. An outline of the steps:
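Wild-type CHO-K1 cells (1,500/well) treated with compound after 5 h plating; after 16 h at 37C, viability read as CellTiter-Fluor fluorescence following 1 h reagent incubation, in the same wells as the caspase read.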
(In qHTS, concentration-response curves come from the screen itself.)

Experiment [2] is described as follows: Caspase-3/7 induction in CHO-K1 cells by small molecules, qHTS assay (AID 1346980). Further: on the % scale 0 is the no-effect control and ±100 the full control effect; nearly all actives have a fitted effect of over 15% in size. The gist of the method: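 Wild-type cells were seeded at 1,500 per well and settled 5 hr at 37 C, 5% CO2, then exposed to DMSO-dissolved compounds for 17 hr. Caspase-Glo 3/7 reagent was added, and luminescence was read after 30min at room temperature.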
Experiment [3] can be described thus: Caspase-3/7 induction in HepG2 cells by small molecules, qHTS cell viability counter screen (AID 1346981). Further: nearly all actives have a fitted effect of over 30% in size. Further: potency means the concentration at half of the fitted maximal effect. The gist of the method: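 Fluorescence read-out of live-cell protease activity (CellTiter-Fluor) after 1 hr with reagent. This was measured in the same wells as the caspase-3/7 luminescence, on HepG2 cells exposed to DMSO-dissolved compounds for 16 hr at 37 C.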

Experiment [4] concerns the target Nuclear receptor subfamily 1 group I member 2 (Homo sapiens) (UniProt O75469). In words: Human pregnane X receptor (PXR) small molecule agonists, qHTS assay (AID 1346982). Further: nearly all actives have a fitted effect of over 35% in size. Further: potency means the concentration at half of the fitted maximal effect. On activation: on the % scale 0 is the no-effect control and ±100 the full control effect. The gist of the method: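 HepG2 PXR-Luc reporter line, 5% charcoal-stripped FBS; 5 hr pre-incubation, compound (DMSO) 24 hr at 37 C/5% CO2; ONE-Glo 30 min RT; luminescence read-out.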
The target of experiment [5] is Nuclear receptor subfamily 1 group I member 2 (Rattus norvegicus) (UniProt Q9R1A7). In words: Rat pregnane X receptor (rPXR) activation by small molecules, qHTS assay (AID 1346983). Further: on the % scale 0 is the no-effect control and ±100 the full control effect; nearly all actives have a fitted effect of over 20% in size. The note with it: rPXR luciferase reporter cells, One-Glo luminescence, 24 h; stronger effect = higher value. The gist of the method:
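Cell-based rPXR luciferase reporter assay, 2,000 cells per well, rested 5hr at 37 C before compound addition in DMSO, then 24 hr at 37 C. One-Glo reagent was added and luminescence read after 30 min at room temperature.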

For experiment [6], the target named is Nuclear receptor subfamily 1 group I member 2 (Homo sapiens) (UniProt O75469). In words: CYP3A4 induction through human pregnane X receptor (PXR) by small molecules, qHTS assay (AID 1346984). Further: nearly all actives have a fitted effect of over 40% in size. Further: potency means the concentration at half of the fitted maximal effect. On activation: on the % scale 0 is the no-effect control and ±100 the full control effect. An outline of the steps:
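HepG2-derived DPX-2 line carrying PXR plus a CYP3A4-promoter luciferase reporter; cells plated 5 hr, compound-exposed 24 hr at 37C. CYP3A4 activity probed with 3uM (final) Luciferin-IPA for 3hr, then luciferase read after One-Glo.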

Experiment [7] shares this target. In words: Human pregnane X receptor (PXR) activation by small molecules, qHTS assay (AID 1346985). Further: potency means the concentration at half of the fitted maximal effect; nearly all actives have a fitted effect of over 40% in size. An outline of the steps: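 DPX-2 cells (HepG2 co-transfected with a PXR response element and a CYP3A4-promoter luciferase construct) were seeded at 2,000 per well, rested 5 hr at 37C, then exposed to DMSO-dissolved compounds for 24 hr. Activation was read as luciferase luminescence.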

Experiment [8] addresses Voltage-gated inwardly rectifying potassium channel KCNH2 (Homo sapiens) (UniProt Q12809). In words: Human Ether-a-go-go-Related Gene (hERG) channel small molecule antagonists: fluorescence cell-based qHTS assay (AID 1671200). Further: nearly all actives have a fitted effect of over 50% in size. Further: potency means the concentration at half of the fitted maximal effect. The gist of the method: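 hERG-U2OS cells plated overnight at 37 C, loaded with FluxOR II dye 1 h at RT in dark; after 10 min, thallium stimulus added. Fluorescence (480/540 nm) read kinetically for 2 min at 1 s intervals.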
(In general: hERG is a cardiac potassium channel; its block is linked to QT prolongation.)

A short description of experiment [9]: Caspase-3/7 induction in HepG2 cells by small molecules, qHTS assay (AID 1346978). Further: nearly all actives have a fitted effect of over 15% in size. Further: potency means the concentration at half of the fitted maximal effect. The gist of the method:
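Wild-type HepG2 cells (2,000/well) were settled 5 h at 37 C, 5% CO2, then exposed to compounds in DMSO for 17 h. Caspase-3/7 activity was read by luminescence 30 min after adding Caspase-Glo 3/7 reagent at room temperature.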

The target of experiment [10] is Cytochrome P450 2D6 (Homo sapiens) (UniProt P10635). In words: Cytochrome P450 Family 2 Subfamily D Member 6 (CYP2D6) small molecule antagonists: luciferase reporter qHTS assay (AID 1671196). Further: nearly all actives have a fitted effect of over 50% in size. Further: potency means the concentration at half of the fitted maximal effect. An outline of the steps: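 Luminogenic proluciferin substrate, CYP2D6 enzyme; 10 min RT preincubation with compound, NADPH regeneration system added, 1 h RT. Stop/detection reagent, 20 min RT, luminescence read (RLU). Signal proportional to CYP activity.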
In general terms: In a reporter assay the amount or activity of a reporter protein is the signal.

The target in experiment [11] is Cytochrome P450 2C19 (Homo sapiens) (UniProt P33261). In words: Cytochrome P450 Family 2 Subfamily C Member 19 (CYP2C19) small molecule antagonists: luciferase reporter qHTS assay (AID 1671197). Further: nearly all actives have a fitted effect of over 65% in size. Further: potency means the concentration at half of the fitted maximal effect. The gist of the method: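 Compounds were tested on CYP2C19 activity via proluciferin conversion to luciferin. The 37C, 1 h reaction followed NADPH addition; detection reagent stopped it.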

Experiment [12] has as its target Cytochrome P450 2C9 (Homo sapiens) (UniProt P11712). Kind of experiment: Cytochrome P450 Family 2 Subfamily C Member 9 (CYP2C9) small molecule antagonists: luciferase reporter qHTS assay (AID 1671198). Further: nearly all actives have a fitted effect of over 50% in size. Further: potency means the concentration at half of the fitted maximal effect. An outline of the steps: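 CYP2C9 activity was measured with a P450-Glo proluciferin substrate. Enzyme–substrate mix was held with compound for 10 min at room temperature, then NADPH regeneration solution was added for 1 h at 37C. Luciferin product was read as luminescence.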

Experiment [13] deals with Cytochrome P450 1A2 (Homo sapiens) (UniProt P05177). In words: Cytochrome P450 Family 1 Subfamily A Member 2 (CYP1A2) small molecule antagonists: luciferase reporter qHTS assay (AID 1671199). Further: nearly all actives have a fitted effect of over 50% in size. Further: potency means the concentration at half of the fitted maximal effect. An outline of the steps: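 Luminescence readout (relative luminescence units) after luciferin detection reagent, 20 min RT. Preceded by 1 h room-temperature CYP1A2 reaction with NADPH regeneration solution following 10 min compound preincubation with enzyme and proluciferin substrate. Furafylline positive control.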

Experiment [14] has as its target Cytochrome P450 3A4 (Homo sapiens) (UniProt P08684). In words: Cytochrome P450 Family 3 Subfamily A Member 4 (CYP3A4) small molecule antagonists: luciferase reporter qHTS assay (AID 1671201). Further: nearly all actives have a fitted effect of over 50% in size. Further: potency means the concentration at half of the fitted maximal effect. An outline of the steps:
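P450-Glo CYP3A4 luminescent assay: compounds preincubated 10 min at room temperature with enzyme and proluciferin substrate, NADPH regeneration added, 1 h room-temperature reaction, stopped with luciferin detection reagent; luminescence read after 20 min. Ketoconazole positive control.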

Sequence of Cytochrome P450 3A4 (Homo sapiens) (P08684 whole entry, looked up): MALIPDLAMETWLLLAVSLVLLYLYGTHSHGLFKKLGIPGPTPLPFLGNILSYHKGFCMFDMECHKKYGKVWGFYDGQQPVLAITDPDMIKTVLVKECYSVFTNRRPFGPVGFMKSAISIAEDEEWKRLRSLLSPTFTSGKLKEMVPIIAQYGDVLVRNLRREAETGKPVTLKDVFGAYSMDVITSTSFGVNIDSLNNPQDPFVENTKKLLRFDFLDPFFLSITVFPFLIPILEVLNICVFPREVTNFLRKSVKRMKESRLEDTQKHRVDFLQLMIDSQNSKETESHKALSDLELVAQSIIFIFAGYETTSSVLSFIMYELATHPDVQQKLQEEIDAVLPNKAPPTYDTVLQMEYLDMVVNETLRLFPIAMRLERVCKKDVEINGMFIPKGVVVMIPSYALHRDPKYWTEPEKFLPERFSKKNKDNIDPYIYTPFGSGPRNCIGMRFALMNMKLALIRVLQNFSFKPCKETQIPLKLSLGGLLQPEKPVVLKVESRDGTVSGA
Sequence of Cytochrome P450 2C9 (Homo sapiens) (P11712 whole entry, looked up): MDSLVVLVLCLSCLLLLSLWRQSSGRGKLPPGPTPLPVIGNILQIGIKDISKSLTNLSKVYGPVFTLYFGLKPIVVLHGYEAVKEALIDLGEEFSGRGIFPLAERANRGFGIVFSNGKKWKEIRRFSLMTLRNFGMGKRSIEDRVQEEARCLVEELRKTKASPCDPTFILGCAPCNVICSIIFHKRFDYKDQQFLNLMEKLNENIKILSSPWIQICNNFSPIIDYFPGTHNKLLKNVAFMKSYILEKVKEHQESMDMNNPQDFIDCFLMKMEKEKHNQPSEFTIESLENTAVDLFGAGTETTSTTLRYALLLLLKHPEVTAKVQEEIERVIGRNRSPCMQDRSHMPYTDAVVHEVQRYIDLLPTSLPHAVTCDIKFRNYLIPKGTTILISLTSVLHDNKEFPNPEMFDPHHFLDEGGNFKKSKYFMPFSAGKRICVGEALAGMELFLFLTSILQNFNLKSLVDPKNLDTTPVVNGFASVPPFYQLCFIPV
Sequence of Cytochrome P450 2C19 (Homo sapiens) (P33261 whole entry, looked up): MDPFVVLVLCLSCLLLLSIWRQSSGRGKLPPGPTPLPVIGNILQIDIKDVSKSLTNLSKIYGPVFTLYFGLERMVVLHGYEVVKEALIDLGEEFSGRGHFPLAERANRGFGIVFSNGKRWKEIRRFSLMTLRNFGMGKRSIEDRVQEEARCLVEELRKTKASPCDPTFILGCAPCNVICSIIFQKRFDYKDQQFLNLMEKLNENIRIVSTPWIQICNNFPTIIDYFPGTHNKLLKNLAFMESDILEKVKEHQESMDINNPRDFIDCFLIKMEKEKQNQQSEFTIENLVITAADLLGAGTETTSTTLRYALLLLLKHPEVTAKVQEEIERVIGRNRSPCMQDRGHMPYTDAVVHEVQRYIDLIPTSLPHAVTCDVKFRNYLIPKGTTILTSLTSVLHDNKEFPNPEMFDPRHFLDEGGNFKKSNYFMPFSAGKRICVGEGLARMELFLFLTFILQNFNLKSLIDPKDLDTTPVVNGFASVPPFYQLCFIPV
Sequence of Cytochrome P450 1A2 (Homo sapiens) (P05177 whole entry, looked up): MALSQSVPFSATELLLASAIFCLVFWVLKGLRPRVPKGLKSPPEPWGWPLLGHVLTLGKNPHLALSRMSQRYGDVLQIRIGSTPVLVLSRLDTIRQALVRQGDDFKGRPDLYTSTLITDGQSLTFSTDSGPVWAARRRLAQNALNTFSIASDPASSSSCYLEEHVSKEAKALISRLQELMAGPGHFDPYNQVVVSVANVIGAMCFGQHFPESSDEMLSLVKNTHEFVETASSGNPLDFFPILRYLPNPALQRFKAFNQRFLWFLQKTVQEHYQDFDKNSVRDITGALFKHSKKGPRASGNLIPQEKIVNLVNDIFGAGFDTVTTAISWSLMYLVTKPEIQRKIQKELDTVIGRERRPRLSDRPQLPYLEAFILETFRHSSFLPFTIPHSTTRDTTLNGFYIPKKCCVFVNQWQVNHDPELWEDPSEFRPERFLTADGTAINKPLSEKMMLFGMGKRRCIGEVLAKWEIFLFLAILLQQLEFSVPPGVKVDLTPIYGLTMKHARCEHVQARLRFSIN
Sequence of Cytochrome P450 2D6 (Homo sapiens) (P10635 whole entry, looked up): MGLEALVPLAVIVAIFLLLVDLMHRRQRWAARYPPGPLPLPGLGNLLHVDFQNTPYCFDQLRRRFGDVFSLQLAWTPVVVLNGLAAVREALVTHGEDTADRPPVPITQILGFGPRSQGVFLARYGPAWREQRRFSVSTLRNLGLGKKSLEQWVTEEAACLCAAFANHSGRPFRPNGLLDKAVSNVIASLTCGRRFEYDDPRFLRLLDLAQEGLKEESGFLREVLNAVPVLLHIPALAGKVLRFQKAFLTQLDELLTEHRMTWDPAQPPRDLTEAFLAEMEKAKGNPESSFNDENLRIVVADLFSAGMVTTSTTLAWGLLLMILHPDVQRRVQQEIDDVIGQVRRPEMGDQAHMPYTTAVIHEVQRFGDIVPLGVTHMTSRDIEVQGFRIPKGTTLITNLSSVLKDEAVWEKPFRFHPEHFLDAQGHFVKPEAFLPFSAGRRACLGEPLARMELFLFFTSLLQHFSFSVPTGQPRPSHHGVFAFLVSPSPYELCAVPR
Sequence of Voltage-gated inwardly rectifying potassium channel KCNH2 (Homo sapiens) (Q12809 whole entry, looked up): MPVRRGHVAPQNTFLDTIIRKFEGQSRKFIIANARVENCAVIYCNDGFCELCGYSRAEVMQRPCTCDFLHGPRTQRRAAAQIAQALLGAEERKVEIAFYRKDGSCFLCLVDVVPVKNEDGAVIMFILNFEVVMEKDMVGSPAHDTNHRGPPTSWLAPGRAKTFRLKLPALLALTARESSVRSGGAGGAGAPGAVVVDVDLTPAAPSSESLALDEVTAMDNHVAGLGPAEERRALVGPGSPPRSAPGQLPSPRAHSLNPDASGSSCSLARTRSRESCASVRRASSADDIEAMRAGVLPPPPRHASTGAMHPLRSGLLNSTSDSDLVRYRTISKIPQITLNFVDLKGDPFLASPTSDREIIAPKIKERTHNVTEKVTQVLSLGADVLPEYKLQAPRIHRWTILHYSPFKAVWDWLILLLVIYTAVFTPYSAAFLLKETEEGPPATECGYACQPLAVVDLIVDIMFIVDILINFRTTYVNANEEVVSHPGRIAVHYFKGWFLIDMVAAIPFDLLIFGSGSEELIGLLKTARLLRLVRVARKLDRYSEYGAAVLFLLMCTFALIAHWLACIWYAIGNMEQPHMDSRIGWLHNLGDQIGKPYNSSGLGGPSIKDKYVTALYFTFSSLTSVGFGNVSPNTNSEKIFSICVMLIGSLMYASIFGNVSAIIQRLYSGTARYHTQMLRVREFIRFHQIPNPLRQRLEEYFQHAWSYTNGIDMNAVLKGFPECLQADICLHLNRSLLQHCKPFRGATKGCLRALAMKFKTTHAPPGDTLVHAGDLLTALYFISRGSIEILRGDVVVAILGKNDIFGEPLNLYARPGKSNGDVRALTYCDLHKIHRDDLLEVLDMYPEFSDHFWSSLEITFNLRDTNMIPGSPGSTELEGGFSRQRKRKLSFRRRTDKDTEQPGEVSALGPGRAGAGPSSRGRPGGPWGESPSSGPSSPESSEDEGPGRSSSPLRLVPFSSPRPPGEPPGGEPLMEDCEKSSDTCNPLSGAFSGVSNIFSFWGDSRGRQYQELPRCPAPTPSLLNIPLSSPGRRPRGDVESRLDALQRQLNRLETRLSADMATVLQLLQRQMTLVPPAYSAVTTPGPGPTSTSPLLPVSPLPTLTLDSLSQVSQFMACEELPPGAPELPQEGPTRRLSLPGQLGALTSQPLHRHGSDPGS
Sequence of Nuclear receptor subfamily 1 group I member 2 (Homo sapiens) (O75469 whole entry, looked up): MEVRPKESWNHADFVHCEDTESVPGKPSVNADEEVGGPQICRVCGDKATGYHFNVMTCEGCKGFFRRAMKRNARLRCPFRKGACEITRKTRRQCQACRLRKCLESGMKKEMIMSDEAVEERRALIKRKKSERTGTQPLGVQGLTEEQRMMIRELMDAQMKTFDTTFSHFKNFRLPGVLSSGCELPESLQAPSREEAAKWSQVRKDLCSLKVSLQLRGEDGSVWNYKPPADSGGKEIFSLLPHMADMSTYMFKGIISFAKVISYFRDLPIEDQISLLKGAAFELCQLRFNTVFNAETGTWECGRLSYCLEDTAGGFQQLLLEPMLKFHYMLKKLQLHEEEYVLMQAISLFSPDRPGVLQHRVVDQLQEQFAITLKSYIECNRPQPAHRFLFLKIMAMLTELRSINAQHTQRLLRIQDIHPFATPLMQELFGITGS
Sequence of Nuclear receptor subfamily 1 group I member 2 (Rattus norvegicus) (Q9R1A7 whole entry, looked up): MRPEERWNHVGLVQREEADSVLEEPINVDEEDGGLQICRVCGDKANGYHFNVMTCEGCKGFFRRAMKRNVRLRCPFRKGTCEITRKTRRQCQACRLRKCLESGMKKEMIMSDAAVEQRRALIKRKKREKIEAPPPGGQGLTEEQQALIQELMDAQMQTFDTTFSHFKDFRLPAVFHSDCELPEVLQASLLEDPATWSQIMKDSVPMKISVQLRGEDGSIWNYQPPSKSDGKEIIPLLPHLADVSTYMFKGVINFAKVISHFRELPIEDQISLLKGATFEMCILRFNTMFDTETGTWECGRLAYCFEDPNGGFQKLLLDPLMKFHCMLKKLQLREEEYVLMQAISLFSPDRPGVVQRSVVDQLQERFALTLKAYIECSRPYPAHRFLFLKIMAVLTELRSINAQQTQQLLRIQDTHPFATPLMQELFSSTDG

With `CN(C)c1ccc2nc3ccc(=[N+](C)C)cc-3sc2c1`, the Potency in [1] was 5.87 µM (active) and 24.3 µM (active) and 5.96 µM (active); in experiment [3], 10.4 µM (active) and 27.3 µM (active) and 23.7 µM (active); in experiment [7], 3.16 µM (active). The Potency result in [2], in experiment [4], in experiment [6] and in experiment [8] was “inactive” in each case. In addition, in experiment [5], the max activation was -8.38% (inactive).

For `O=C(O)Cn1cnnn1`, the Potency result in [9], in experiment [1], in [3], in experiment [4], in [10] and in experiment [11] was “inactive” throughout. Besides, the Potency entry in experiment [12], in experiment [13], in experiment [8] and in [14] was “inactive” throughout.

As to `CC(C)C(=O)c1c(C(C)C)nn2ccccc12`, the Potency result in experiment [9], in experiment [1], in experiment [10], in [11], in experiment [12] and in experiment [8] was “inactive” each time. Further, the Potency entry in [14] is “inactive”. The results for the Potency in experiment [4] and in experiment [13] were 26.6 µM (active) and 2.57 µM (active), respectively.

With `c1ccc2n[nH]nc2c1`, the Potency result in [9], in experiment [1], in experiment [3], in experiment [4], in experiment [10] and in experiment [11] was “inactive” throughout. For the same compound, the Potency entry in experiment [12], in experiment [13], in experiment [8] and in experiment [14] was “inactive” throughout.

Regarding `CCCCC/C=C/CC1CC(=O)OC1=O` (stereo unspecified), the Potency entry in experiment [9], in [3], in [10], in [12], in [8] and in [14] was “inactive” in each case. Moreover, the Potency in [13] was 28.3 µM (active).

On to `COc1ccc(CCN(C)CCCC(C#N)(c2ccc(OC)c(OC)c2)C(C)C)cc1OC` (stereo unspecified), for which the Potency entry in [10], in experiment [11], in experiment [12] and in [13] was “inactive” throughout.

As for `CCCCCCCCCCCC[N+](C)(C)C`, the Potency entry in experiment [9], in [3], in experiment [12], in [13] and in experiment [14] was “inactive” in each case. In addition, the Potency in [1] was 68.4 µM (active); in [10], 3.55 µM (active) and 3.56 µM (active) and 2.24 µM (active); in experiment [11], “inactive and 79.6 µM (active)”; in [8], 21.9 µM (active).

For `O=C(Oc1ccccc1)c1ccccc1O`, the Potency entry in experiment [9], in experiment [1], in experiment [3], in experiment [10], in experiment [11] and in [8] was “inactive” in each case. In addition, in [14], the Potency result is “inactive”. For the same compound, the Potency in experiment [12] was 35.6 µM (active) and 24.5 µM (active); in experiment [13], 35.7 µM (active) and 35.6 µM (active) and 28.8 µM (active).

With `CCN(CC)C(=S)SSC(=S)N(CC)CC`, the Potency was 611 nM (active) and 395 nM (active) in experiment [9]; 137 nM (active) and 62.6 nM (active) and 376 nM (active) in [1]; 15.7 µM (active) and 10.6 µM (active) in experiment [4]; 32.5 µM (active) in experiment [10]; 6.33 µM (active) and 4.21 µM (active) and 4.36 µM (active) in experiment [12]; 31.7 µM (active) and 21.3 µM (active) and 6.45 µM (active) in experiment [13]. Moreover, the Potency in experiment [8] is 41 µM (active) and inactive. Further, the Potency result in experiment [3] was “inactive”.

Consider `O=C1OC2(c3ccc(O)cc3Oc3cc(O)ccc32)c2ccccc21`, for which the Potency entry in [9], in [2], in experiment [10], in [13] and in experiment [14] was “inactive” each time. The Potency in [4] was 21.7 µM (active) and inactive; in [6], 14.1 µM (active); in [11] it was 20 µM (active) and 4.9 µM (active); in experiment [12], 11.2 µM (active); in [8], 15.5 µM (active) and inactive. In addition, in experiment [5], the max activation was 0.287% (inactive).

`c1ccc2c(c1)CCCC2C1=NCCN1` (stereo unspecified): the Potency entry in [9], in [1], in experiment [3] and in [8] was “inactive” throughout.

For `Nc1cc(Cl)c(-c2cc(Cl)c(N)cc2Cl)cc1Cl`, the Potency in experiment [1] is 30.6 µM (active) and 54.5 µM (active); in experiment [4], 24.3 µM (active) and 19.3 µM (active); in experiment [11], 10 µM (active) and 7.1 µM (active); in experiment [13], 11.2 µM (active) and 12.6 µM (active); in experiment [14], 2 µM (active) and 3.56 µM (active). Further, the Potency result in [8] was “inactive”.

On to `O=C1Nc2ccccc2C1(c1ccc(O)cc1)c1ccc(O)cc1`, for which the Potency entry in experiment [9], in experiment [2], in [3], in experiment [13] and in [8] was “inactive” each time. In addition, the Potency was 17.8 µM (active) and 9.77 µM (active) in experiment [11]; 6.33 µM (active) and 3.89 µM (active) in [12].

Regarding `C=CC(=O)OCCCCCCOC(=O)C=C`, the Potency entry in [9], in experiment [3], in experiment [4], in experiment [10] and in [8] was “inactive” each time. For the same compound, the Potency was 43.8 µM (active) and 43.3 µM (active) in experiment [1]; 39.9 µM (active) in [11]; 64.1 µM (active) and 56.4 µM (active) in [12]; 28.6 µM (active) and 31.7 µM (active) in experiment [13]; 40.4 µM (active) in experiment [14].

Regarding `NC(N)=Nc1nc(CSCC/C(N)=N/S(N)(=O)=O)cs1`, the Potency result in experiment [9], in experiment [1], in experiment [3], in experiment [4], in [10] and in [11] was “inactive” each time. In addition, the Potency result in experiment [12], in experiment [13] and in [14] was “inactive” each time.
